Results from PubChem BioAssay AID720514 (Broad Institute, 2013).
The whole screen tested about 2,100 compounds, of which about 300 (14%) were called active. Not shown: some 2% with an inconclusive outcome.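 The calls were made as follows: active = every replicate test run called active, with the signal falling and half-maximal concentration within twice the top valid dose; inconclusive = the replicate test runs disagree in their calls; inactive = every test run inactive, including effects in the opposite direction.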 A selection follows. Measured potencies and affinities stand elsewhere.

Test: inhibitors of PGC1a acetylation in cells, dose response, cell-based, cherry-picked samples (AID 720514);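 also: actives lower the acetylation signal so they count as inhibitors of PGC1a acetylation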
Conditions: U2OS PGC1a acetylation, AlphaLISA, overnight; series mostly up to 19.5 µM

outcome, inactive:
Cc1c(C(=O)NCCSCc2c(F)cccc2Cl)cnn1-c1ccc(Cl)cc1, CC1CN(S(=O)(=O)c2ccc(C(=O)NCCCn3ccnc3)cc2)CC(C)O1 (configuration not stated), CCN(CC)CC(=O)N1c2ccccc2CCc2ccc(NC(=O)c3cc(OC)c(OC)c(OC)c3)cc21, O=C(c1cccc([N+](=O)[O-])c1)N1CCc2ccccc21, CC(C)(C)c1ccc(NC(=O)N2CCN(c3ccc([N+](=O)[O-])cn3)CC2)cc1, Cc1ccc(S(=O)(=O)Nc2ccc3c(c2)C(=O)N([C@@H](C)CO)C[C@@H](C)[C@H](CN(C)C(=O)Nc2cccc4ccccc24)OCCCC[C@H](C)O3)cc1, C[C@@H]1CCCCO[C@@H](CN(C)CC2CC2)[C@H](C)CN([C@H](C)CO)C(=O)c2cc(NS(=O)(=O)c3ccccc3)ccc2O1, C[C@@H]1CCCCO[C@@H](CN(C)Cc2ccc(Cl)c(Cl)c2)[C@H](C)CN([C@@H](C)CO)C(=O)c2cc(NC(=O)CCC(F)(F)F)ccc2O1, Cc1noc(C)c1S(=O)(=O)Nc1ccc2c(c1)C(=O)N([C@@H](C)CO)C[C@@H](C)[C@@H](CN(C)Cc1ccc3c(c1)OCO3)OCCCC[C@@H](C)O2, CNC[C@H]1OCCCC[C@@H](C)Oc2ccc(NS(=O)(=O)c3ccccc3)cc2C(=O)N([C@H](C)CO)C[C@@H]1C, C[C@@H]1CN([C@H](C)CO)C(=O)c2cc(N(C)C)ccc2O[C@@H](C)CCCCO[C@H]1CN(C)C(=O)Cc1ccccc1, Cc1noc(C)c1S(=O)(=O)Nc1ccc2c(c1)C(=O)N([C@H](C)CO)C[C@H](C)[C@H](CN(C)C(=O)c1ccncc1)OCCCC[C@@H](C)O2, O=C(OCc1nc2ccsc2c(=O)[nH]1)c1cccc(S(=O)(=O)N2CCOCC2)c1, NCC[C@H]1CC[C@@H](NC(=O)C2CCCCC2)[C@@H](CO)O1, O=C(C[C@H]1CC[C@H]2[C@@H](COC[C@@H](O)CN2C(=O)c2cc(Cl)cc(Cl)c2)O1)N1CCc2ccccc2C1, N#Cc1ccccc1COC(=O)c1ccc2c(c1)OCCO2, COc1ccc(NC(=O)Cn2ncc(Cl)c(Cl)c2=O)cc1S(=O)(=O)N1CCOCC1, CCc1nnc(NC(=O)Cc2ccc(S(=O)(=O)N3CCCCC3)cc2)s1, Fc1ccc(-c2nn3c(C4COc5ccccc5O4)nnc3s2)cc1 (configuration not stated), COc1ccc2c(c1)C(C)=CC(C)(C)N2S(=O)(=O)c1ccc(Br)cc1, OC(COc1ccc(CNCCc2ccc(C(F)(F)F)cc2)cc1)CN1CCCCC1 (configuration not stated), CC1(C)CC(=O)C2=C(C1)Nc1ccccc1N1C(=O)c3ccccc3C21 (configuration not stated), O=C(NCc1csc(-c2cccs2)n1)c1cccc(Cl)c1, CN1OC(COC(=O)c2ccccc2)CC1c1ccccc1 (configuration not stated), CCC(=O)Nc1ccc(C(=O)Cn2ncc(Cl)c(Cl)c2=O)cc1, O=S(=O)(c1ccccc1)N(CC(F)(F)F)c1ccc(C(O)(C(F)(F)F)C(F)(F)F)cc1, COc1ccc(NC(=O)C2(C)Cc3c(-c4cccc(NC(C)=O)c4)ccnc3O2)cc1 (configuration not stated), CCOC(=O)C1=CC[C@@H](c2ccccc2)N(S(=O)(=O)c2ccc(C)cc2)[C@H]1c1cccc(OC)c1, Cc1csc(NC(=O)CSc2nsc(SCC(=O)Nc3nc(C)cs3)c2C#N)n1, CN1CCN(c2ccc(CNC(=O)c3ccc(-c4ccnn4C)c4ccoc34)cc2)CC1, COc1cc(CN2CCCC(CO)(Cc3cccc(Cl)c3)C2)cc2c1OCO2 (configuration not stated), CCOc1ccc(N(C)S(=O)(=O)c2cc(-c3cc(C)no3)ccc2C(C)C)cc1, C[C@@H]1CN([C@@H](C)CO)C(=O)c2c(c3ccccc3n2C)-c2ccccc2CO[C@@H]1CN(C)C(=O)Nc1ccc2c(c1)OCO2, COC(=O)c1cc(S(=O)(=O)N2CCN(c3ccc(C(C)=O)cc3)CC2)c[nH]1, CCC(=O)N(CC)c1nc(-c2ccc(OC)cc2)cs1, CSc1nc(NCc2ccco2)c2ccccc2n1, Cc1ccc2oc(-c3ccc(NC(=O)c4cccnc4)cc3)nc2c1, CC(C)CCNc1nc(N2CCCC2)c2c(c1C#N)CCN(C)C2, CC/C(=C(\c1ccc(O)cc1)c1ccc(OCCN(C)C)cc1)c1ccccc1, COc1ccccc1CN1CCCC(C(=O)N(C)Cc2ccccc2)C1 (configuration not stated), OC(c1ccccc1)(C1CCCCC1)C(CN1CCOCC1)c1ccccc1 (configuration not stated), COc1ccc(CCC(=O)NCCS(=O)(=O)N2CCN(c3ccccc3)CC2)cc1, CCN1CCN(C(=O)c2ccc3c(=O)n(CCC4=CCCCC4)c(=O)[nH]c3c2)CC1, O=[N+]([O-])c1ccc(N2CCN(CC3CCCCC3)CC2)cc1, COc1ccc(C(c2nnnn2C2CCCC2)N2CCC(C)CC2)c(OC)c1 (configuration not stated), c1ccc(Cn2nnnc2C(c2cccs2)N2CCCCCC2)cc1 (configuration not stated), c1ccc(C(c2nnnn2Cc2cccs2)N2CCN(C3CCCC3)CC2)cc1 (configuration not stated), c1ccc(CN2OCC3Cn4c(nc5ccccc54)C32)cc1 (configuration not stated), CC(C)C(c1nnnn1Cc1ccccc1)N(Cc1ccco1)Cc1cccs1 (configuration not stated), COc1ccc(-n2nnnc2CNC(=O)c2ccc3ccccc3c2)cc1, COc1cccc(CN2C[C@@H]3N[C@H](C2)C3c2ccc(-c3ccccc3F)cc2)c1 (some centres not stated), CCOC(=O)Cn1cnc2scc(-c3ccccc3)c2c1=O, O=C(Cc1ccccc1)Nc1nc(-c2ccc(F)c(F)c2)cs1, Cc1cccc(-c2ccc(C3[C@@H]4CN(C(=O)C5CCCCC5)C[C@H]3N4)cc2)c1 (some centres not stated), COc1cccc(CN2C[C@@H]3N[C@H](C2)C3c2ccc(-c3cccc(C#N)c3)cc2)c1 (some centres not stated), COc1cccc(-c2ccc(C3[C@@H]4CN(Cc5ccccn5)C[C@H]3N4)cc2)c1 (some centres not stated), COc1ccccc1CN1C[C@@H]2N[C@H](C1)C2c1ccc(-c2ccccc2OC)cc1 (some centres not stated)
